YopH inh – YopH tyrosine phosphatase inhibitors, primary screen, biochemical, fluorescence Ex485/Em525 | YopH tyrosine phosphatase [Yersinia enterocolitica] | inhibition, % (concentration not given with the values) | 140,000 compounds, 0.16% hits; in the data active = inhibition above about 50%
RmlCD inh 1536 – M. tuberculosis RmlC/RmlD coupled enzyme inhibitors, primary screen, biochemical, compound mixtures, 384-well, from 1536-well plates | inhibition, % at 3.6 µM | 160,000 compounds, 0.03% hits | RmlC+RmlD coupled enzyme assay, percent inhibition; primary screen in compound mixtures | dTDP-4-dehydrorhamnose reductase (Mycobacterium tuberculosis (strain ATCC 25618 / H37Rv)) …; in the data active = inhibition mostly above about 34%, no sharp cut-off
* = called active by the depositor. Many of the other results were omitted from the sample, so hits are more common in it than they were.

What do the screens show for `COc1ccccc1NC(=O)COc1ccccc1C(=O)Nc1ccccc1`?
RmlCD inh 1536: -10

Results for COc1ccc(NC(=O)/C(=C/c2cccnc2)NC(=O)c2cccs2)cc1 ?
YopH inh: 53*

How did COCCCN=Cc1c(C)[nH]n(-c2ccc(Br)cc2Br)c1=O do in these assays?
RmlCD inh 1536: -1

How did Cc1ccc2nc(NC(=O)c3cc(-c4ccco4)nc4ccccc34)sc2c1 do in these assays?
YopH inh: -5; RmlCD inh 1536: 5

What do the screens show for `COc1ccc2nc3ccccc3nc2c1`?
RmlCD inh 1536: -8

Results for CN1CCc2c(sc3c2C(=O)NC(c2cccc(OC(=O)c4cccs4)c2)N3)C1 (centres undefined) ?
YopH inh: 72*; RmlCD inh 1536: 6

What do the screens show for `Cn1cc(S(=O)(=O)c2ccccc2)n(C)c1=O`?
RmlCD inh 1536: 4

What do the screens show for `[O-]/[N+](=C\c1ccc(F)cc1)c1ccccc1`?
YopH inh: 59*

Results for N#Cc1c(N2CCCC2)nc(N)c2c(N)nc(N3CCCC3)cc12 ?
YopH inh: 101*

Results for COC1=C(Nc2ccc(C)cc2)C(=O)c2ccccc2C1=O ?
YopH inh: -2; RmlCD inh 1536: 4

Results for Cc1c2ccccc2nc2c(F)c(N(C)C)c(F)c(F)c12 ?
YopH inh: -6; RmlCD inh 1536: -19

Results for Cc1ccc(C(=O)O)cc1N=Cc1cc(Br)cc(Br)c1O ?
YopH inh: -24; RmlCD inh 1536: 45*

What do the screens show for `CCC(CO)NC(=O)C1C=C2c3cccc4[nH]cc(c34)CC2N(C)C1` (centres undefined)?
RmlCD inh 1536: -13

Results for COc1cscc1C(N)=O ?
RmlCD inh 1536: -11

What do the screens show for `COc1ccc(-n2nc3ccccc3n2)cc1`?
YopH inh: 50*; RmlCD inh 1536: 0

What do the screens show for `O=C(CN1C(=O)C2CC=CCC2C1=O)Nc1nnc(SCc2c(Cl)cccc2Cl)s1` (centres undefined)?
YopH inh: -1

Results for COc1cc(NC(=S)N2CCC(C(N)=O)CC2)c(OC)cc1Cl ?
RmlCD inh 1536: -8

What do the screens show for `COc1ccc(NCc2ccc([N+](=O)[O-])s2)cc1`?
YopH inh: 48; RmlCD inh 1536: -9

What do the screens show for `COCCCNC(=O)CCCC(=O)NCCCOC`?
YopH inh: 55*; RmlCD inh 1536: -10

What do the screens show for `CCOc1ccc(CC(=O)NCC2(N3CCCCC3)CCCCC2)cc1`?
RmlCD inh 1536: 5

What do the screens show for `O=C(/C(=C(\[O-])c1ccccc1)[n+]1ccc2ccccc2c1)c1ccc(Cl)cc1`?
YopH inh: 10; RmlCD inh 1536: -12

Results for O=C1C=CC(=O)C(C2=C3C(=O)N(CCc4ccccc4)CC(=O)N3CCC2)=C1 ?
YopH inh: 67*

What do the screens show for `CCOC(=O)N1CCN(C(=O)Cc2cccc3ccccc23)CC1`?
RmlCD inh 1536: -11

Results for COc1ccccc1C(=O)OCCNC(=O)Cn1cnc2c1c(=O)n(C)c(=O)n2C ?
RmlCD inh 1536: -2

How did CNC1=C(N(C(C)=O)c2ccc(Br)cc2)C(=O)c2ccccc2C1=O do in these assays?
YopH inh: 84*

Results for C=CCOC(=O)C1=C(C)NC2(O)c3ccccc3C(=O)C12O (centres undefined) ?
YopH inh: 78*; RmlCD inh 1536: 10

What do the screens show for `COc1cc(CCC(C)=O)ccc1OC(=O)c1c(F)cccc1Cl`?
RmlCD inh 1536: -32

Results for CC(=O)c1ccc(NC2=C(N3CCOCC3)C(=O)c3ccccc3C2=O)cc1 ?
YopH inh: 99*; RmlCD inh 1536: 2

How did O=C(c1cccs1)N1CCN=C1SCc1ccc(Cl)cc1 do in these assays?
RmlCD inh 1536: -13

Results for Cc1cccn2c(=O)c(C=Nc3ccc(Cl)cc3)c(NCCO)nc12 ?
YopH inh: -33; RmlCD inh 1536: -2

Results for O=C(NC(=S)N1CCN(C(c2ccccc2)c2ccccc2)CC1)c1ccc(S(=O)(=O)N2CCOCC2)cc1 ?
YopH inh: -21; RmlCD inh 1536: -7

How did CC(=O)OCC(OC(C)=O)C(OC(C)=O)C(OC(C)=O)C(=O)Nc1ccccc1 (centres undefined) do in these assays?
RmlCD inh 1536: -13

What do the screens show for `O=C(/C(=C(\[O-])c1ccccc1)[n+]1ccc2ccccc2c1)c1ccccc1`?
YopH inh: 69*; RmlCD inh 1536: -11

Results for COc1ccccc1C1CC(=O)NC(C)=C1C(=O)OCC(C)C (centres undefined) ?
YopH inh: -21

What do the screens show for `CCSc1nnc2ccc(-c3ccco3)nn12`?
RmlCD inh 1536: -10

How did O=C1C2=C(c3ccccc31)[N+](=O)[C@@H]1CCCC[C@@H]1N2[O-] do in these assays?
YopH inh: 59*; RmlCD inh 1536: 8

Source: PubChem
